In PubChem BioAssay one finds z-score and composite z-score data, which are given here for eight compounds.

Calls of active or inactive are those of the source. Unless noted, the rule behind the calls is not given here.

A short description of experiment [1]: compound effects on lung adenocarcinoma cell viability – A549, calcein-AM fluorescence, 48 h, basal, profiling panel (AID 1162). Note: test concentration not given here. The following applies: higher = more signal.
Experiment [2] in a line: compound effects on differentiated 3T3-L1 adipocyte viability – cell-based, 3T3-L1 adipocytes, calcein-AM fluorescence, 48 h, basal, profiling panel (AID 1163). Note: test concentration not given here. The note with it: 3T3-L1 adipocytes viability, higher = more signal.
A short description of experiment [3]: compound effects on hepatocellular carcinoma cell viability – HepG2, calcein-AM fluorescence, 48 h, basal, profiling panel (AID 1164). Note: test concentration not given here. The note with it: higher = more signal.
The nature of experiment [4]: compound effects on multiple myeloma cell viability – MM1S, calcein-AM fluorescence, 48 h, basal, profiling panel (AID 1165).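 Note: viability of MM1S multiple myeloma cells under basal unstimulated conditions; test concentration not given here.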 The following applies: higher = more signal.
Experiment [5] in a line: calcein-AM signal in unstimulated myeloma cells – cell-based, calcein-AM fluorescence, 48 h, PK04 Diversity Set, profiling panel (AID 1166).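 Note: cells grown under basal conditions without added stimulus; test concentration not given here.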 The following applies: RPMI8226 myeloma viability, higher = more signal.
Experiment [6] is described as follows: JC-1 mitochondrial signal, unstimulated HepG2 cells – cell-based, JC-1 fluorescence, 24 h, 100 nL compound, profiling panel (AID 1167). Note: test concentration not given here. The note with it: HepG2 mitochondrial potential, higher = more signal.
The nature of experiment [7]: JC-1 mitochondrial signal, unstimulated adipocytes – cell-based, JC-1 fluorescence, 3T3-L1 adipocytes, 24 h, 100 nL compound, profiling panel (AID 1168). Note: test concentration not given here. The following applies: JC-1 mitochondrial fluorescence, higher = more signal, called active from +8 up or from −8 down.
The nature of experiment [8]: JC-1 mitochondrial signal, unstimulated myeloma cells – cell-based, JC-1 fluorescence, RPMI8226, 24 h, 100 nL compound, profiling panel (AID 1169). Note: test concentration not given here. The note with it: JC-1 mitochondrial potential fluorescence, higher = more signal.
Experiment [9] can be described thus: JC-1 mitochondrial signal, unstimulated MM1S myeloma – cell-based, JC-1 fluorescence, 24 h, 100 nL compound, profiling panel (AID 1170). Note: test concentration not given here. The following applies: MM1S mitochondrial potential, higher = more signal.
A short description of experiment [10]: resazurin metabolic signal in A549 cells – cell-based, resazurin fluorescence, 24 h, PK04 Diversity Set, profiling panel (AID 1171). Note: test concentration not given here. The following applies: A549 viability, higher = more signal, called active from +8 up or from −8 down. In general terms: The colour change of resazurin is a common sign of viable cells or microbes.
Experiment [11] is described as follows: resazurin metabolic signal in HepG2 cells – cell-based, resazurin fluorescence, 24 h, PK04 Diversity Set, profiling panel (AID 1172). Note: test concentration not given here. The note with it: HepG2 viability, higher = more signal.
Experiment [12] in a line: budding yeast growth changes without added modifier – OD600, strain BY4716, 24 h, basal condition, primary screen (AID 1173). The note with it: S. cerevisiae BY4716 growth, OD600, 24 h; higher = more signal, called active from +8 up or from −8 down.
A short description of experiment [13]: viability profiling in MM1S myeloma cells – cell-based, resazurin fluorescence, basal, 24 h, PK04 Diversity Set, profiling panel (AID 1174). Note: test concentration not given here. The following applies: higher = more signal, called active from +8 up or from −8 down.
For experiment [14], the target named is Dihydroorotate dehydrogenase (quinone), mitochondrial (Plasmodium falciparum (isolate 3D7)) (UniProt Q08210). Description: inhibition of P. falciparum DHODH – biochemical, C-terminal His tag, absorbance 600 nm, primary screen (AID 1175).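 Note: recombinant parasite enzyme with a five histidine tag at its C terminus; test concentration not given here.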 The note with it: PfDHODH enzyme, DCIP absorbance 600 nm; higher = more signal, called active from +8 up or from −8 down.
Chain of Dihydroorotate dehydrogenase (quinone), mitochondrial (Plasmodium falciparum (isolate 3D7)) (Q08210 whole entry, looked up): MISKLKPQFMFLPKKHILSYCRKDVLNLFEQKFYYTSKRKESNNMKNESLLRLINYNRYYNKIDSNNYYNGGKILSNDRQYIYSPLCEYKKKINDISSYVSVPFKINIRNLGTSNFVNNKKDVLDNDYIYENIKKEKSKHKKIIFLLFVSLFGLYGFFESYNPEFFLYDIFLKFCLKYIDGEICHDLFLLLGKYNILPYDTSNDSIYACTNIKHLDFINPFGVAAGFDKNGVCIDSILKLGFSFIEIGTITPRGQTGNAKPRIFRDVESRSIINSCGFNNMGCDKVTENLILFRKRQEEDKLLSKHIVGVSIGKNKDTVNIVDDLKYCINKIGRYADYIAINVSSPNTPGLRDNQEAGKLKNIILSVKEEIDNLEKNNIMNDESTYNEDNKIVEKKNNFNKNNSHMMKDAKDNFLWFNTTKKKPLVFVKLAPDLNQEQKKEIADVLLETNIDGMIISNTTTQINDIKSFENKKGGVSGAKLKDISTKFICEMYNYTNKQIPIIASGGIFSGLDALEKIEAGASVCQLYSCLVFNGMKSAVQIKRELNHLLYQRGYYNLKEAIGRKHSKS
The nature of experiment [15]: inhibition of PAO1 biofilm formation – strain PAO1, LB-PBS medium, absorbance 600 nm, primary screen (AID 1176). Note: test concentration not given here. The note with it: P. aeruginosa PAO1 growth/biofilm, A600, 12 h; higher = more signal.
Experiment [16] in a line: growth modulation of vineyard yeast isolate – strain RM11-1a, OD600, basal, 24 h, primary screen (AID 1177).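 Note: cultures grown under basal conditions with no added stressor; test concentration not given here.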 The note with it: S. cerevisiae RM11-1a growth, OD600, 24 h; higher = more signal, called active from +8 up or from −8 down.
Experiment [17] in a line: growth of efflux-deficient E. coli DRC39 – strain DRC39, OD650, 24 h, E. coli filamentation inducers, primary screen (AID 1178).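 Note: growth measured as culture turbidity by optical density at 650 nm; test concentration not given here.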 The note with it: E. coli DRC39 acrAB, higher = more signal, called active from +8 up or from −8 down.
Experiment [18] is described as follows: growth of efflux-deficient E. coli DRC39 – strain DRC39, OD650, 48 h, E. coli filamentation inducers, primary screen (AID 1179).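 Note: screen aims at cell division blockers that make cells filament.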 The following applies: E. coli DRC39 delta-acrAB growth, higher = more signal, called active from +8 up or from −8 down.
Experiment [19] can be described thus: viability profiling in RPMI8226 myeloma cells – cell-based, resazurin fluorescence, basal, 24 h, PK04 Diversity Set, profiling panel (AID 1180).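 Note: RPMI8826 multiple myeloma cell line at 5000 cells per well; test concentration not given here.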 The note with it: higher = more signal.
Experiment [20] concerns the target E3 ubiquitin-protein ligase XIAP (Homo sapiens) (UniProt P98170). Put plainly: small molecules binding XIAP protein – biophysical, small-molecule microarray, fluorescence 635 nm, primary screen (AID 1181).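 Note: score merges 667 nm emission and signal to noise over triplicate slides.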 The following applies: higher = more signal.

Chain of E3 ubiquitin-protein ligase XIAP (Homo sapiens) (P98170 whole entry, looked up): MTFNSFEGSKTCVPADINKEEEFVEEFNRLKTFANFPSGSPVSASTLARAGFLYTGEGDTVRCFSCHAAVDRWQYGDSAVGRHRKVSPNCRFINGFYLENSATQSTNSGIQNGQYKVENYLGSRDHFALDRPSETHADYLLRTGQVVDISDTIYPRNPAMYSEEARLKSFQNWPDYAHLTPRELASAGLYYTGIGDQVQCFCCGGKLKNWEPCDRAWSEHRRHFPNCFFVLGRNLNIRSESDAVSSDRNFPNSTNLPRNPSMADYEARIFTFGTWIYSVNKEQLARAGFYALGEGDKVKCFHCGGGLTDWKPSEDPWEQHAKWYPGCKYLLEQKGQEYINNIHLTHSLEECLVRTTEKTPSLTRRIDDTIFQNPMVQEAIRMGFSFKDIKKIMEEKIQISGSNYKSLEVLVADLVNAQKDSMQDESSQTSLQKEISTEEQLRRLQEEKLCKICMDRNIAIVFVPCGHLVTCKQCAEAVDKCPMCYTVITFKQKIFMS

For `COc1ccc([Si](C)(C)[C@@H]2[C@@H](CC(=O)N(CCO)Cc3ccccc3)O[C@]3(C(=O)N(Cc4cccc(N5CCOC5=O)c4)c4ccccc43)[C@H]2C)cc1`, the z-score in experiment [1] is -1.23; in [2], 0.836; in experiment [3], -1.64; in [4], -2.66; in experiment [5], -3.51; in experiment [6], -0.0766. The z-score in experiment [7] is 0.0933 (inactive); in experiment [8], -1.07; in experiment [9], -0.991; in experiment [10], -2.25 (inactive); in experiment [11], -1.89; in experiment [12] it was 0.0608 (inactive). Moreover, the z-score in experiment [13] is -3.23 (inactive); in experiment [15], 1.76 (inactive); in experiment [16], 2.67 (inactive); in experiment [17] it was 0.577 (inactive); in [18] it was -0.463 (inactive); in experiment [19] it was -2.42. Also, the composite z-score in experiment [14] is 0.0205 (inactive); in experiment [20], -0.02.
`COc1ccc(NC(=O)O[C@H]2[C@H](OC(=O)Nc3ccccc3)[C@H](OC(=O)Nc3ccccc3)[C@@H](OC)O[C@@H]2CO)cc1`: the z-score is -0.985 in experiment [1]; 0.998 in experiment [2]; -1.29 in [3]; -2.7 in experiment [4]; -2.72 in experiment [5]; -0.186 in experiment [6]. Further, the z-score in experiment [7] is -0.0233 (inactive); in [8], -0.339; in [9] it was -0.261; in [10], -1.44 (inactive); in experiment [11], -1.05; in experiment [12], 0.593 (inactive). Moreover, the z-score was -1.49 (inactive) in experiment [13]; 0.509 (inactive) in experiment [15]; 0.767 (inactive) in experiment [16]; 0.124 (inactive) in experiment [17]; 0.0606 (inactive) in experiment [18]; -0.936 in [19]. The composite z-score in [14] was 1.59 (inactive); in experiment [20], -0.0599.
Turning to `C=CCC(OC(C)=O)[C@@H]1[C@@H](N(Cc2cccc3ccccc23)C(=O)Cc2ccc(F)cc2)c2cc(OCCCO)ccc2N1C(=O)c1ccc2ccccc2n1` (stereo not given in full), the z-score in [1] is -0.359; in experiment [2], 0.389; in [3], -0.117; in experiment [4], 0.866; in experiment [5], -0.381; in experiment [6] it was 1.69. In addition, the z-score in [7] is -0.109 (inactive); in [8], 0.515; in experiment [9] it was -0.669; in experiment [10] it was 0.067 (inactive); in experiment [11], -0.157; in [12] it was 0.0526 (inactive). Moreover, the z-score is 0.263 (inactive) in experiment [13]; 0.501 (inactive) in experiment [15]; -0.142 (inactive) in experiment [16]; -0.406 (inactive) in [17]; 0.0816 (inactive) in [18]; 0.493 in [19]. Further, the figures for the composite z-score in experiment [14] and in experiment [20] were 0.451 (inactive) and 0.357, respectively.
Regarding `COCCOC(=O)N1C(=O)[C@@]2(c3cc(C#CC4=CCCCC4)ccc31)[C@H](c1ccccc1OCCO)N1[C@H](c3ccccc3)[C@H](c3ccccc3)OC(=O)[C@H]1[C@@H]2C(=O)Nc1nc2ccccc2s1`, the z-score in experiment [1] is -0.0438; in [2], 0.764; in experiment [3], 0.416; in [4], -2.34; in [5], -3.43; in [6] it was -2.68. Also, the z-score in experiment [7] was 0.745 (inactive); in [8], -0.759; in [9], -1.08; in [10] it was -0.0954 (inactive); in [11], 0.322; in experiment [12], 0.357 (inactive). Further, the z-score in experiment [13] was -0.774 (inactive); in experiment [15], 1.63 (inactive); in [16], 1.12 (inactive); in [17] it was -0.736 (inactive); in experiment [18] it was -0.3 (inactive); in experiment [19], -0.765. Also, the composite z-score in [14] is -0.291 (inactive); in experiment [20], 0.0304.
`O=C1N(Cc2ccccc2)c2ccccc2[C@@H]2OC(c3ccc(OCCCO)cc3)=N[C@]12Cc1ccccc1`: the z-score in experiment [1] was -1.43; in experiment [2] it was 1.24; in experiment [3], -1.98; in experiment [4] it was -3.26; in experiment [5] it was -4.42; in experiment [6], -1.11. Further, the z-score in [7] is 0.983 (inactive); in [8], -1.37; in [9] it was -0.884; in experiment [10] it was -1.72 (inactive); in experiment [11] it was -0.408; in experiment [12] it was -0.87 (inactive). In addition, the z-score in experiment [13] was -3.68 (inactive); in experiment [15], 1.25 (inactive); in [16], 2.06 (inactive); in [17], 1.29 (inactive); in [18], 0.259 (inactive); in experiment [19], -2.78. Besides, the composite z-score in experiment [14] was 1.07 (inactive); in experiment [20] it was -0.0749.
For the compound `COCCOC(=O)N1C(=O)[C@@]2(c3cc(C#CCNC(N)=O)ccc31)[C@H](C(=O)N1CCc3cc(OC)c(OC)cc3C1)[C@H]1C(=O)O[C@H](c3ccccc3)[C@H](c3ccccc3)N1[C@@H]2c1ccccc1OCCO`, the z-score is 0.573 in experiment [1]; 0.376 in [2]; 0.479 in [3]; 0.576 in experiment [4]; -0.529 in experiment [5]; -1.2 in experiment [6]. Moreover, the z-score in [7] is 1.72 (inactive); in experiment [8] it was -0.502; in experiment [9] it was -0.98; in experiment [10], -0.286 (inactive); in [11], 0.0874; in [12], 1.11 (inactive). Besides, the z-score in experiment [13] is 0.256 (inactive); in experiment [15], 1.54 (inactive); in experiment [16], 0.816 (inactive); in experiment [17], 1.27 (inactive); in [18] it was 1.29 (inactive); in experiment [19] it was 0.274. The composite z-score in [14] was -1.68 (inactive); in experiment [20] it was 0.0578.
As to `[N-]=[N+]=NCc1ccccc1C[C@@]1(C(=O)N2CCOCC2)N=C(c2ccc(OCCCO)cc2)O[C@@H]1c1ccccc1`, the z-score in [1] was -1.99; in [2], 1.69; in [3], -1.7; in experiment [4] it was -3.43; in experiment [5] it was -4.4; in experiment [6], -0.801. The z-score is 0.86 (inactive) in experiment [7]; -1.25 in experiment [8]; -1.12 in experiment [9]; -1.32 (inactive) in [10]; -0.932 in experiment [11]; -2.93 (inactive) in experiment [12]. For the same compound, the z-score in experiment [13] was -4.83 (inactive); in [15], 0.593 (inactive); in [16] it was -0.0165 (inactive); in experiment [17] it was 0.834 (inactive); in experiment [18], -0.274 (inactive); in experiment [19], -4.29. The composite z-score in [14] is 0.192 (inactive); in experiment [20], 0.284.
`COC(=O)c1c(CC[C@@H](CO)NC(=O)N[C@H](Cn2cc(C3(O)CCCCC3)nn2)C(C)C)oc(C(C)=O)c1C(=O)OC`: the z-score was -0.233 in experiment [1]; 1.36 in [2]; -0.134 in experiment [3]; -0.722 in experiment [4]; 0.0074 in experiment [5]; 0.74 in [6]. Besides, the z-score in [7] was 0.595 (inactive); in experiment [8], 0.355; in [9], -0.202; in experiment [10] it was -1.06 (inactive); in experiment [11], -0.752; in [12] it was -3.03 (inactive). Further, the z-score in experiment [13] was 0.679 (inactive); in experiment [15], -0.24 (inactive); in experiment [16], -0.834 (inactive); in experiment [17] it was 1.4 (inactive); in experiment [18] it was 0.669 (inactive); in [19], 0.0252. Besides, the composite z-score in experiment [14] was -4.51 (inactive); in experiment [20] it was -0.102.
